The target of this assay is Serine/threonine-protein kinase pim-2 (Homo sapiens) (UniProt Q9P1W9). The settings on record: at 1 µM.
Serine/threonine-protein kinase pim-2 (Homo sapiens), sequence (Q9P1W9 whole entry, looked up): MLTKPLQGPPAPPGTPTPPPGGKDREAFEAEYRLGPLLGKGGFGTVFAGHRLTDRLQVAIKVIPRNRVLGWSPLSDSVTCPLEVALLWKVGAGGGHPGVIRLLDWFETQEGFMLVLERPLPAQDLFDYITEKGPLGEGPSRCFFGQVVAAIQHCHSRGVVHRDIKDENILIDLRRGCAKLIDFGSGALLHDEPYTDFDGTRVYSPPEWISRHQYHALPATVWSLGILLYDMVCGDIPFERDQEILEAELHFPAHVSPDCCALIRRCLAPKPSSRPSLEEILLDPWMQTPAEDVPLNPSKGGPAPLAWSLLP
For orientation: inhibition means the relative decrease from the control value, in per cent. Turning to `COc1ccc2ncn(-c3cc(O[C@H](C)c4ccccc4Cl)c(C(N)=O)s3)c2c1`, the inhibition is -2.83%.

For `C#Cc1cccc(Nc2ncnc3ccc(OCCCCNCCS(C)(=O)=O)cc23)c1`, the inhibition is -1.09%.

Turning to `NS(=O)(=O)c1ccc(Nc2cc(-c3ccc(O)c(F)c3)n[nH]2)cc1`, the inhibition was found to be 0.39%.

Turning to `C[C@@H](Oc1cc(-n2cnc3ccc(OCC4CCN(C)CC4)cc32)sc1C(N)=O)c1ccccc1Cl`, the inhibition amounted to 2.74%.

Regarding `Fc1ccc(-c2ncn(CCCN3CCOCC3)c2-c2ccncc2)cc1`, the inhibition came out at 0.84%.

Take `NS(=O)(=O)c1ccc(N/N=C2\C(=O)Nc3ccc(C(=O)NCCCn4ccnc4)cc32)cc1`: the inhibition was found to be 7.42%.

Take `COc1ccc2cc(-c3c(-c4ccncc4)nc(-c4ccc(S(C)(=O)=O)cc4C)n3C)ccc2c1`: the inhibition was 4.18%.

Regarding `Clc1ccc(CNc2nccc(-c3cnn4ncccc34)n2)cc1`, the inhibition was determined as 2.14%.

On to `COC(=O)Nc1nc2ccc(Sc3ccc(NC(=O)Nc4cc(C(F)(F)F)ccc4F)cc3)cc2[nH]1`, for which the inhibition was -0.09%.

In the case of `Fc1ccc(-c2ncn(C3CCNCC3)c2-c2ccnc(Oc3ccc4c(c3)OCO4)n2)cc1`, the inhibition was 0.71%.

`Cc1ccc(C(=O)NC(C)C)cc1-c1ccc(C(=O)NCC2CC2)cc1`: the inhibition was found to be 1.24%.

For `CCS(=O)(=O)c1ccc(OC)c(Nc2ncc(-c3ccccc3Cl)o2)c1`, the inhibition was 0.67%.

Turning to `NC(=O)c1cc(-c2ccncc2)cc(-c2ccccc2)c1N`, the inhibition was found to be 0.75%.

For `c1ccc(-c2n[nH]cc2-c2ccnc(-c3ccc(OCCN4CCOCC4)cc3)c2)nc1`, the inhibition turned out to be 5.56%.

Turning to `Cc1ccc(C(=O)NC2CCC2)cc1-c1ccc(C(=O)NCC2CC2)cc1`, the inhibition is -0.13%.

As to `CN(c1ccc(NC(=O)Nc2c(Cl)cccc2Cl)cc1)c1ccnc(Nc2cccc(CS(C)(=O)=O)c2)n1`, the inhibition was 0.1%.

Source of the values: ChEMBL document CHEMBL1961873, “Compounds: GSK PKIS; Assays: Nanosyn kinase panel” (2012).
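Also: each value is a mean of the inhibition measurements against the kinase.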
